Drawing on ChEMBL document CHEMBL4513216, “Probing the Open Global Health Chemical Diversity Library for Multistage-Active Starting Points for Next-Generation Antimalarials” (ACS Infect Dis, 2020), this text covers INHIBITION for 54 compounds.

Screen size: about 69,000 compounds; about 8,600 (12%) showed an effect of 50% or more. This is one part of a sample in which strong results are shown more often than they occur.

The test relates to Plasmodium berghei. In words: Screen against P. berghei liver stage (PbLuc), transformed with Luciferase, at 10uM. The class given is functional, HepG2. To be noted: tested at 10 uM.
Turning to `O=S(=O)(Cc1ccccc1)NCCc1nnc2n1CCC2`, the INHIBITION was determined as 31.9%.
As for `CN(C)S(=O)(=O)N1CC[C@]2(C[C@H](Oc3cccnc3)CO2)C1`, the INHIBITION is 0%.
Consider `Cc1nc(CN2CCCC(NCc3ccc(Cl)s3)C2)no1` (centres undefined), for which the INHIBITION is 26.5%.
Consider `CC(C)c1cc(C(=O)N[C@@H]2CC[C@@H](Oc3ccccc3)[C@@H]2O)on1`, for which the INHIBITION is -10.955%.
Regarding `Cc1cccc(CN2C(=O)CCC23CCN(C(=O)NC(C)C)CC3)n1`, the INHIBITION is on record as -40.5%.
On to `Nc1cc(C(=O)N2CCC(Oc3cccc(C(F)(F)F)c3)CC2)ccn1`, for which the INHIBITION was 38.3%.
The figure for `CC(C)Cn1cc2nc(N3CCCC(C)C3)[nH]cc-2c1=O` (centres undefined) is -40.4%; for `CC(=O)N(Cc1ncc(C(C)C)o1)C1CCN(CCn2cncn2)C1` (centres undefined) it is -13.2335%; for `CC(NC(=O)NC1CCN(Cc2ccncc2)CC1)c1ccc(F)cc1` (centres undefined) it is 75.7%.
Consider `CC(=O)N1CCC(NC(=O)CN2CCCc3c(C)ccc(F)c32)CC1`, for which the INHIBITION is on record as -7.13%.
With `Cc1nc(C)n(C2CCCN(C(=O)c3cccc4[nH]ncc34)C2)n1` (centres undefined), the INHIBITION is recorded as -50.8%.
`c1cc(CN2CCc3ncc(CN4CCOCC4)n3CC2)cs1`: the INHIBITION turned out to be -36%.
The figure for `Cn1cnc2c1CCN(CC(O)c1ccc(S(C)(=O)=O)cc1)C2` (centres undefined) is 57.6%.
Take `CC1COCCN1Cc1nc(-c2ccc(Br)s2)no1` (centres undefined): the INHIBITION is listed as -50.8%.
`O=C(c1cnc2n1CCCC2)N1CCCC1`: the INHIBITION is given as 66.1%.
The figure for `CS(=O)(=O)Nc1ccn(Cc2cccc(F)c2)n1` is 49.1%; for `OC(COCc1ccco1)CSc1nnc2ccccn12` (centres undefined) it is 14.8%.
The figure for `Cc1cnn(CC2CCCCN2Cc2nccn2CC(F)(F)F)c1` (centres undefined) is -61.4%.
With `Cc1ccc(C)c(NS(=O)(=O)c2cc3c(c(C(=O)O)c2)OCCO3)c1`, the INHIBITION stood at 38.8%.
On to `O=C(Nc1ccccc1CCO)c1cccc(CN2CC[C@H](O)C2)c1`, for which the INHIBITION was found to be 23.9%.
To `Cc1noc(CNC(=O)CN(C)c2nc3ccccc3s2)n1` belongs -4.01%.
Take `c1ccc(OCc2nnc3n2CCN(CC2CC2)C3)nc1`: the INHIBITION came out at 39.3%.
As for `CC(=O)N1CCOCC(Cc2ccc3c(ccn3C)c2)C1` (centres undefined), the INHIBITION came to -20.265%.
Take `CN1CCC2(C=C(C(=O)N(C)C)c3ccccc32)CC1`: the INHIBITION came to 63.8%.
`CCc1nc2n(n1)CC(NCc1nc3ccccc3o1)CC2` (centres undefined): the INHIBITION is given as 11.9%.
On to `CN(C)S(=O)(=O)N1CCC[C@]2(C[C@@H](Oc3ccccn3)CO2)C1`, for which the INHIBITION is recorded as -21.3%.
`Cc1ncc2c(n1)CN(Cc1nc(C)c(C)o1)CC2`: the INHIBITION was 38%.
Regarding `CSC(C)C(=O)N(C)CCCc1cc(-c2ccccc2)no1` (centres undefined), the INHIBITION worked out at 57.75%.
Regarding `O=S(=O)(NCC1COc2ccccc2C1)N1CCCCCC1` (centres undefined), the INHIBITION is listed as -9.3%.
In the case of `COc1ccc(CCC(=O)N2CCCC(n3cncn3)C2)cc1` (centres undefined), the INHIBITION was -7.35%.
Take `CCn1c(NCc2ccc(OC)cc2)nc2c(C)nn(C)c2c1=O`: the INHIBITION worked out at 13.5%.
With `Cc1ccc(CN(CCCN2CCOCC2)Cc2[nH]cnc2C)o1`, the INHIBITION came out at -18.9%.
In the case of `CCn1ccc(-c2cc(C(=O)O)n3nc(C)c(Cl)c3n2)n1`, the INHIBITION came to 12.3%.
Take `COCCCNC(=O)c1cc(C(C)C)nc(N2CCCC2)n1`: the INHIBITION was determined as -23.8%.
For `CCN(CCSc1ccccc1)C(=O)c1cn(C2CCC(N)CC2)nn1` (centres undefined), the INHIBITION is reported as -56.6%.
In the case of `Cc1cc2nc(C(C)C)cc(NCCNc3ncccc3C)n2n1`, the INHIBITION is on record as 64.2%.
For the compound `Cc1nc(N(C)C)nc(N2CCC3(CC2)CNC(=O)O3)c1C`, the INHIBITION is reported as -12.1%.
For `CCOc1c(Br)cc(C2c3c(n[nH]c3C)N=C3COC(=O)C32)cc1OC` (centres undefined), the INHIBITION was found to be 72.4%.
As to `O=C1[C@@H]2CCN(C3CCOCC3)C[C@@H]2OCCN1Cc1cccnc1`, the INHIBITION is -8.54%.
To `COc1ccc(CN2CCOC3(CCCN(C(C)=O)C3)C2)cc1` (centres undefined) belongs 7.31%; to `Cc1nn(C)c2nc(NC(C)c3n[nH]c(=O)[nH]3)sc12` (centres undefined), 28.5%; to `CCN(CCO)C[C@@H]1CN(c2cccc(C(F)(F)F)n2)C[C@@H]1CO`, 3.13%.
Turning to `OCC1CCCN1c1cc(NCc2cccnc2)ncn1` (centres undefined), the INHIBITION is given as -7.35%.
With `CNS(=O)(=O)c1cc(C)c2[nH]c(=O)cc(C)c2c1`, the INHIBITION stood at 56%.
On to `COc1ccc(F)cc1C(=O)C1CCCN(Cc2cnc(C)s2)C1` (centres undefined), for which the INHIBITION turned out to be 47.2%.
To `Cc1ccc(N(C)S(=O)(=O)c2cc(C(=O)O)cs2)c(C)c1` belongs -42.1%.
In the case of `CCC(=O)NC1CCN(c2cccc(OC(F)(F)F)c2)C1=O` (centres undefined), the INHIBITION is 40.6%.
Turning to `CCOC(C)C(=O)N(C)C1CCN(c2ccc(OC)cc2)CC1` (centres undefined), the INHIBITION came out at 33.4%.
For the compound `Cc1ccsc1C(O)CNC(=O)Cc1ccc(S(=O)(=O)C(C)C)cc1` (centres undefined), the INHIBITION is 25.3%.
To `c1ccc(N2CCOC3(CCCN(c4ncccn4)C3)C2)nc1` (centres undefined) belongs 76.5%; to `CC1CN(Cc2ccc(-n3cccn3)cc2)CCO1` (centres undefined), -15.5%.
For the compound `O=C(c1ccc2[nH]cnc2c1)N1CCCC1Cn1cccn1` (centres undefined), the INHIBITION is -0.514%.
With `NC(=O)CN1CCC(c2cc(C(F)(F)F)n3ccnc3n2)CC1`, the INHIBITION turned out to be 30.8%.
To `CCC(=O)Nc1ccc(C(C)NC(=O)COCCOC)cc1` (centres undefined) belongs -28.4%.
